Assay results from PubChem BioAssay (EPA / NIEHS).
Calls of active or inactive are those of the source. Rule for the calls: active = hit-call score of the fitted dose curve at least 0.9, where 1 is the maximum; inactive = score below 0.9.

How the values were obtained:
[1] = read-out: Tissue Factor, F3 (gene 2152); assay: BSK_CASM3C_TissueFactor: BioMAP Diversity Plus: CASM3C Assay for Tissue Factor Biomarker Activity (AID 2283052); conditions: primary human coronary artery smooth muscle cells; actives raise or lower the signal;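 note: cell surface tissue factor protein level read by ELISA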
[2] = read-out: Interferon-gamma inducible Protein 10 (IP10), CXCL10 (gene 3627); assay: BSK_hDFCGF_IP10: BioMAP Diversity Plus: hDFCGF Assay for Interferon-gamma inducible Protein 10 (IP10) Biomarker Activity (AID 2283053); conditions: primary human foreskin fibroblasts; actives raise or lower the signal
How it was run: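 Cells: human dermal foreskin fibroblasts. Exposure: 24 h post-dosing. Detection: IP-10 ELISA, with values expressed against DMSO controls and fitted in both directions.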

[3] = read-out: Urokinase-type plasminogen activator receptor (uPAR), PLAUR (gene 5329); assay: BSK_CASM3C_uPAR: BioMAP Diversity Plus: CASM3C Assay for Urokinase-type plasminogen activator receptor (uPAR) Biomarker Activity (AID 2283054); conditions: primary human coronary artery smooth muscle cells; actives raise or lower the signal;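 note: cell-surface uPAR protein level quantified by ELISA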
[4] = read-out: Vascular cell adhesion molecule 1 (VCAM1), VCAM1 (gene 7412); assay: BSK_CASM3C_VCAM1: BioMAP Diversity Plus: CASM3C Assay for Vascular cell adhesion molecule 1 (VCAM1) Biomarker Activity (AID 2283055); conditions: primary human coronary artery smooth muscle cells; actives raise or lower the signal;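 note: VCAM-1 protein level quantified by ELISA on the cells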
[5] = read-out: Epidermal growth factor receptor (EGFR), EGFR (gene 1956); assay: BSK_hDFCGF_EGFR: BioMAP Diversity Plus: hDFCGF Assay for Epidermal growth factor receptor (EGFR) Biomarker Activity (AID 2283057); conditions: primary human foreskin fibroblasts; actives raise or lower the signal
How it was run: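 Dosing human primary skin fibroblasts, then measuring surface EGFR by ELISA at 24 h, gives the endpoint; gains and losses relative to DMSO were fitted in both directions.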

[6] = read-out: Interleukin-8 (IL8), CXCL8 (gene 3576); assay: BSK_hDFCGF_IL8: BioMAP Diversity Plus: hDFCGF Assay for Interleukin-8 (IL8) Biomarker Activity (AID 2283058); conditions: primary human foreskin fibroblasts; actives raise or lower the signal
How it was run: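 Fibroblast monolayers (human foreskin, hDFCGF) received test chemical for 24 h before ELISA detection of IL-8; either increases or decreases relative to DMSO count as activity.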

[7] = BSK_hDFCGF_Proliferation: Cell Proliferation Assessment in the BioMAP Diversity Plus: hDFCGF Assay (AID 2283059); conditions: primary human foreskin fibroblasts;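 note: curves fitted for both rise and fall of signal versus DMSO baseline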
How it was run: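 Sub-confluent human foreskin fibroblast cultures receive test chemical […]. Relative cell number is quantified by sulforhodamine B staining (0.1%, after 10% TCA fixation) at 560 nm, with bidirectional fitting referenced to DMSO.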

[8] = read-out: Macrophage colony-stimulating factor (MCSF), CSF1 (gene 1435); assay: BSK_hDFCGF_MCSF: BioMAP Diversity Plus: hDFCGF Assay for Macrophage colony-stimulating factor (MCSF) Biomarker Activity (AID 2283060); conditions: primary human foreskin fibroblasts; actives raise or lower the signal
How it was run: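 fibroblasts (human foreskin, primary), 24 h post-dose; M-CSF by ELISA; bidirectional fit, DMSO = baseline.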

[9] = BSK_hDFCGF_SRB: Viability Assessment in the BioMAP Diversity Plus: hDFCGF Assay (AID 2283061); conditions: primary human foreskin fibroblasts;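 note: cells exposed to compound for 24 h before the read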
How it was run: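 SRB-based viability read on primary human skin fibroblasts at 24 h: TCA fixation, 0.1% dye, 560 nm. Gain or loss of signal is fitted against the DMSO negative control.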

[10] = read-out: TIMP metallopeptidase inhibitor 1 (TIMP1), TIMP1 (gene 7076); assay: BSK_hDFCGF_TIMP1: BioMAP Diversity Plus: hDFCGF Assay for TIMP metallopeptidase inhibitor 1 (TIMP1) Biomarker Activity (AID 2283062); conditions: primary human foreskin fibroblasts; actives raise or lower the signal
How it was run: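 Bidirectional curve fitting against DMSO baseline yielded this endpoint, based on ELISA detection of TIMP-1 in primary human foreskin fibroblasts exposed to compound for 24 h.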

[11] = read-out: Monokine induced gamma interferon (MIG), CXCL9 (gene 4283); assay: BSK_hDFCGF_MIG: BioMAP Diversity Plus: hDFCGF Assay for Monokine induced gamma interferon (MIG) Biomarker Activity (AID 2283063); conditions: primary human foreskin fibroblasts; actives raise or lower the signal
How it was run: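 Endpoint derived by bidirectional fitting relative to DMSO; MIG quantified via ELISA in primary human foreskin fibroblasts harvested 24 h after dosing.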

[12] = read-out: Vascular cell adhesion molecule 1 (VCAM1), VCAM1 (gene 7412); assay: BSK_hDFCGF_VCAM1: BioMAP Diversity Plus: hDFCGF Assay for Vascular cell adhesion molecule 1 (VCAM1) Biomarker Activity (AID 2283065); conditions: primary human foreskin fibroblasts; actives raise or lower the signal;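 for AC50: VCAM-1 protein level quantified by ELISA after 24 h chemical exposure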
How it was run: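 Measured after 24 h chemical treatment of primary human skin fibroblasts, VCAM-1 was detected by ELISA and concentration-response analysed in both directions versus DMSO vehicle.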

[13] = read-out: Plasminogen activator inhibitor-1 (PAI1), SERPINE1 (gene 5054); assay: BSK_hDFCGF_PAI1: BioMAP Diversity Plus: hDFCGF Assay for Plasminogen activator inhibitor-1 (PAI1) Biomarker Activity (AID 2283066); conditions: primary human foreskin fibroblasts; actives raise or lower the signal
How it was run: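 Fibroblasts from human foreskin were treated with test chemical. After 24 h, PAI-1 was measured by ELISA. Activity was fitted in both directions relative to DMSO.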

[14] = read-out: Intercellular Adhesion Molecule 1 (ICAM1), ICAM1 (gene 3383); assay: BSK_KF3CT_ICAM1: BioMAP Diversity Plus: KF3CT Assay for Intercellular Adhesion Molecule 1 (ICAM1) Biomarker Activity (AID 2283067); conditions: primary human keratinocytes with fibroblasts; actives raise or lower the signal
How it was run: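 Bidirectional curve fitting against a DMSO baseline was applied to ICAM-1 ELISA signal from primary human skin co-cultures harvested 24 h after treatment, with SRB staining of parallel wells for overt cytotoxicity.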

[15] = read-out: Interferon-gamma inducible Protein 10 (IP10), CXCL10 (gene 3627); assay: BSK_KF3CT_IP10: BioMAP Diversity Plus: KF3CT Assay for Interferon-gamma inducible Protein 10 (IP10) Biomarker Activity (AID 2283068); conditions: primary human keratinocytes with fibroblasts; actives raise or lower the signal
How it was run: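 ELISA read-out of IP-10 after 24 h chemical dosing of human skin primary co-culture (keratinocytes, foreskin fibroblasts). Gain or loss of signal relative to DMSO, bidirectional curve fit.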

[16] = BSK_KF3CT_SRB: Viability Assessment in the BioMAP Diversity Plus: KF3CT Assay (AID 2283069); conditions: primary human keratinocytes with fibroblasts;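 note: fitted for both signal gain and loss against DMSO baseline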
How it was run: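 Overt cytotoxicity is assessed as total protein by sulforhodamine B staining in parallel human skin co-cultures at 24 h after dosing. DMSO serves as negative control and baseline.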

[17] = read-out: Interleukin-1 alpha (IL1a), IL1A (gene 3552); assay: BSK_KF3CT_IL1a: BioMAP Diversity Plus: KF3CT Assay for Interleukin-1 alpha (IL1a) Biomarker Activity (AID 2283070); conditions: primary human keratinocytes with fibroblasts; actives raise or lower the signal
How it was run: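 Readout is IL-1a level by ELISA, compared bidirectionally with DMSO as baseline. Cells: human keratinocytes co-cultured with foreskin fibroblasts, harvested 24 h post-dose.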

[18] = read-out: TIMP metallopeptidase inhibitor 2 (TIMP2), TIMP2 (gene 7077); assay: BSK_KF3CT_TIMP2: BioMAP Diversity Plus: KF3CT Assay for TIMP metallopeptidase inhibitor 2 (TIMP2) Biomarker Activity (AID 2283071); conditions: primary human keratinocytes with fibroblasts; actives raise or lower the signal
How it was run: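 Chemicals were dosed onto human skin primary co-cultures of keratinocytes and foreskin fibroblasts, and TIMP-2 was measured by ELISA after 24 hours. Activity in either direction was fitted relative to DMSO.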

[19] = read-out: Matrix Metallopeptidase 1 (MMP1), MMP1 (gene 4312); assay: BSK_hDFCGF_MMP1: BioMAP Diversity Plus: hDFCGF Assay for Matrix Metallopeptidase 1 (MMP1) Biomarker Activity (AID 2283064); conditions: primary human foreskin fibroblasts; actives raise or lower the signal
How it was run: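 Human foreskin fibroblasts exposed to chemical for 24 h; MMP1 detected by ELISA, with DMSO as baseline for bidirectional fitting.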

[20] = read-out: Collagen III, COL3A1 (gene 1281); assay: BSK_hDFCGF_CollagenIII: BioMAP Diversity Plus: hDFCGF Assay for Collagen III Biomarker Activity (AID 2283056); conditions: primary human foreskin fibroblasts; actives raise or lower the signal
How it was run: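 Response relative to DMSO, fitted in both directions, reflects ELISA-measured collagen III in human primary skin fibroblasts 24 h after compound addition.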

Measured: AC50

CC(N)=O
not listed: [19] | [20]
inactive: all other assays above

CCCCC(CC)COC(=O)CCCCCCCC(=O)OCC(CC)CCCC (configuration not stated)
not listed: [20]
inactive: all other assays above

CC(C)OC(=O)C(C)(C)Oc1ccc(C(=O)c2ccc(Cl)cc2)cc1
active: [2] 12.9 µM | [3] 5.38 µM | [4] 5 µM | [7] 26.4 µM | [13] 3.97 µM
not listed: [15] | [19] | [20]
inactive: all other assays above

COC(=O)[C@H]1[C@H]2C[C@@H]3c4[nH]c5cc(OC)ccc5c4CCN3C[C@H]2C[C@@H](OC(=O)c2cc(OC)c(OC)c(OC)c2)[C@@H]1OC
active: [7] 16.9 µM
not listed: [13] | [20]
inactive: all other assays above

Cc1cc(SC2=C(O)C[C@@](CCc3ccc(N)cc3)(C(C)C)OC2=O)c(C(C)(C)C)cc1CO
not listed: [19] | [20]
inactive: all other assays above

CCCCc1nc2cccnc2n1Cc1ccc(-c2ccccc2-c2nnn[nH]2)cc1
active: [2] 32 µM | [7] 18.7 µM | [15] 29.7 µM
not listed: [20]
inactive: all other assays above

S=c1[nH]c2ccccc2s1
not listed: [20]
inactive: all other assays above

CCN(CC)CCOc1ccc(C(=C(Cl)c2ccccc2)c2ccccc2)cc1
inactive: [5]
active: [1] 31.8 µM | [2] 14.4 µM | [3] 31.1 µM | [4] 31.6 µM | [6] 13 µM | [7] 0.123 µM | [8] 10.4 µM | [9] 11.6 µM | [10] 13.6 µM | [11] 13 µM | [12] 14.1 µM | [13] 9.48 µM | [14] 14 µM | [15] 13.5 µM | [16] 12 µM | [17] 14.5 µM | [18] 12.6 µM

CN(C)CCCN1c2ccccc2Sc2ccc(Cl)cc21
inactive: [1] | [4] | [18]
active: [2] 26.1 µM | [3] 20 µM | [6] 31.4 µM | [7] 16.6 µM | [8] 22.1 µM | [9] 31.9 µM | [11] 31.1 µM | [12] 24.7 µM | [13] 31.9 µM | [14] 35.4 µM | [15] 30.8 µM | [16] 31.6 µM | [17] 31 µM

O=C(O)c1cccnc1
not listed: [19] | [20]
inactive: all other assays above

Cc1occc(=O)c1O
not listed: [19] | [20]
inactive: all other assays above

CC(=O)[C@@]1(O)CC[C@H]2[C@@H]3CCC4=CC(=O)CC[C@]4(C)[C@H]3CC[C@@]21C
not listed: [19] | [20]
inactive: all other assays above

Cc1ccc(C(C)(C)C)c(O)c1
not listed: [20]
inactive: all other assays above

CC(C)(O)c1ccc(CNC(=O)c2cccnc2Oc2ccc(F)cc2)cc1
active: [13] 0.457 µM
not listed: [20]
inactive: all other assays above

O=C1NC(=O)C(c2ccccc2)(c2ccccc2)N1
not listed: [3] | [19]
inactive: all other assays above

CSc1ccc(Oc2ccc(S(N)(=O)=O)cc2CN(C)C)cc1C
active: [7] 20 µM
not listed: [19] | [20]
inactive: all other assays above

NCCOCCOCCN
active: [7] 14.6 µM
not listed: [13] | [19] | [20]
inactive: all other assays above
